Bioassay records from PubChem BioAssay.
PglD DTNB: C. jejuni PglD acetyltransferase inhibitors, primary screen, biochemical, DTNB colorimetric, single point; UDP-N-acetylbacillosamine N-acetyltransferase PglD (Campylobacter jejuni); purified PglD enzyme, DTNB colorimetric CoA detection; inhibition, % at 12.5 µM; actives 0.098% (n = 360,000); AID 602405, 2012; in the data active = inhibition above about 16%, passing the limit was not always enough
miR-122 sensor: miR-122 Renilla sensor signal increase in Huh7, primary screen, miR-122 inhibitor project, cell-based, single point, plate reader; Huh7 miR-122 Renilla luciferase sensor, 48 h; neutral wells = 0, positive control = 100; activation (reporter increase), % at 12.5 µM; actives 0.3% (n = 340,000);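 active = mean replicate activation score at least 90 and every replicate individually at or above 90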;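 also: higher luciferase means less miR-122 activity so hits act as miR-122 inhibitors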
NSD2 inh: NSD2 histone methyltransferase inhibitors, primary screen, biochemical, AlphaScreen, single concentration, set 2 | NSD2 peptide methylation, 120 min | actives 0.54% (n = 310,000) | inhibition, % at 12.5 µM; in the data active = inhibition above about 50%
C2C12 statin: suppressors of statin myotoxicity in C2C12 myotubes, primary screen, cell-based, single point, plate reader. C2C12 myotubes + simvastatin, ATP luminescence, 48 h; scaled: DMSO 0, geranylgeraniol control 100. rescue of ATP level, % at 7.49 µM. actives 0.78% (n = 330,000). AID 602340, 2012;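 active = mean ATP rescue above about 67%, or every replicate alone reaching that limit, limit read from the data, passing the limit was not always enough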;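 also: myotubes were challenged with 10 µM simvastatin during compound exposure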
AlphaScreen art: AlphaScreen signal interference with preloaded methylated product, dose response, artefact control for NSD2 inhibitor project, biochemical, cherry-picked samples | shares compounds with NSD2 inh | AC35, µM (top dose mostly 10 µM), for inactives: at the top dose activity change, negative = signal loss | AlphaScreen artifact counterscreen, preloaded methylated H4 peptide | actives 9.4% (n = 1,500); call rule not given here
* = called active by the depositor; . = no result shown; [ ] = remark or other dose. An excerpt weighted towards active compounds, which were near 1.2% of everything screened.

SMILES	PglD DTNB	miR-122 sensor	NSD2 inh	C2C12 statin	AlphaScreen art
NS(=O)(=O)c1ccc(N=Nc2c(O)[nH]c(=S)[nH]c2=O)cc1	-16	0	3	-3	.
CCOC(=O)c1c(N)n(CCN2CCCCC2)c2nc3ccccc3nc12	3	.	-10	-15	.
CC(C)n1c(=O)c(C=Nc2ccc(S(N)(=O)=O)cc2)c(O)n(Cc2ccco2)c1=O	.	.	67*	.	-4%
CC=Cc1ccc2n(c1=O)C[C@H]1[C@H](CO)[C@@H](C(=O)OC)[C@@H]2N1S(=O)(=O)c1cccc(C)c1 (mixture of isomers)	-2	.	.	-24	.
N#Cc1ccc(-c2ccc([C@H]3[C@H]4CN(C(=O)Cc5ccccc5)CCCCN4[C@H]3CO)cc2)cc1	2	-8[16.7 µM]	.	8	.
COCCNC(=O)c1c(NC(=O)c2ccco2)n(Cc2ccccc2)c2nc3ccccc3nc12	-4	.	113*	-3	8%
O=C(Cc1ccccc1)N1CCCCN2[C@H](CO)[C@H](c3ccc(C#Cc4ccccc4)cc3)[C@@H]2C1	11	-5[16.7 µM]	.	.	.
Cc1ccc(N2C(=O)NC(=O)/C(=C/c3ccoc3)C2=O)cc1	.	.	90*	.	-16%
CCNC(=S)NCCC1=c2ccccc2=N/C1=C\c1c(O)n(C)c(=O)n(C)c1=O	-2	-2	55*	16	1%
